In the library only some 5.2% were active in any assay of this set; here they are far more common.
PLK1 PBD inh – qHTS for Inhibitors of PLK1-PDB (polo-like kinase 1 - polo-box domain): Primary Screen. AID 720504, 2013. 360,000 compounds, 2.8% hits. Potency, µM, for the others: max response, negative = inhibition, usual class: inhibitors. Serine/threonine-protein kinase PLK1 (Homo sapiens), P53350. Plk1 PBD binding of FITC phosphopeptide, fluorescence polarization; further: series mostly up to about 57 µM; nearly all actives have a fitted effect of over 65% in size
Target sequence (P53350 whole entry, looked up, the tested form may be a part): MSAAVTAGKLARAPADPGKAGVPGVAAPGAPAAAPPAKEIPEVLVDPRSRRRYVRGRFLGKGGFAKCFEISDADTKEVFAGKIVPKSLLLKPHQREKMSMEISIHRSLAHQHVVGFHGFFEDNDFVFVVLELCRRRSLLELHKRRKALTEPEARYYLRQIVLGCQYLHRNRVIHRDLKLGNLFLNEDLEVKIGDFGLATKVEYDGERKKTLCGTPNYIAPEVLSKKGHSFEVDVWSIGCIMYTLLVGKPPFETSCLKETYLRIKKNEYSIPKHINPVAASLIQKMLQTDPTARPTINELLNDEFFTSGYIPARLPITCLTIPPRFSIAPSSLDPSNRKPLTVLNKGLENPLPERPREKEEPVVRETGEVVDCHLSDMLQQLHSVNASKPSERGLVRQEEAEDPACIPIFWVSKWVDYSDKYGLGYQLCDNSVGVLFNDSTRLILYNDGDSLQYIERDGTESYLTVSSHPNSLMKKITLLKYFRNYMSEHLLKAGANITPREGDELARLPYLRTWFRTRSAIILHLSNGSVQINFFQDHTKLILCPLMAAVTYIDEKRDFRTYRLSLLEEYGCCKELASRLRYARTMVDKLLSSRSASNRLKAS
Sfp inh – qHTS Assay for Inhibitors of Bacillus subtilis Sfp phosphopantetheinyl transferase (PPTase); 4'-phosphopantetheinyl transferase ffp (Bacillus subtilis), Q9F4F7; Biochemical Sfp PPTase activity, qHTS; Potency, µM, without a hit: largest response in the series, negative = inhibition, most hits filed as inhibitors; 310,000 compounds, 3.5% hits;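 further: the enzyme is Sfp with the accession as filed and its product quenches rhodamine fluorescence; 0% = enzyme reaction without inhibitor and -100% = no enzyme wells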
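Sfp 15 nM + cpd, 15 min RT; start w/ rhodamine-CoA 5 uM, BHQ-2-YbbR 12.5 uM (final); 50 mM Hepes pH 7.6, 10 mM MgCl2, 0.01% NP-40, 0.01% BSA; read 525/598 nm at 0 and 30 min.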
TrxR1 substrate – qHTS Assay for Substrates of Mammalian Selenoprotein Thioredoxin Reductase 1 (TrxR1): qHTS; AID 588456, 2011; 390,000 compounds, 0.01% hits; Thioredoxin reductase 1, cytoplasmic (Rattus norvegicus), O89049; purified TrxR1 substrate turnover, NADPH consumption readout; Potency, µM (titrated, usually from 114 µM), for the others: at the highest dose activity change, negative = substrate turnover; further: nearly all actives have a fitted effect of over 50% in size
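Rat TrxR1, dispensed at 90 nM, was prereduced with 400 uM NADPH (final) for 5 min at ~22 deg C, then incubated with compound 15 min before 400 uM selenite. A first-read NADPH fluorescence drop versus no-compound background flagged substrates.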
mIDH1 inhibitor – qHTS for Inhibitors of mutant isocitrate dehydrogenase 1 (IDH1): qHTS; 390,000 compounds, 0.093% hits; AID 602179, 2012; Isocitrate dehydrogenase [NADP] cytoplasmic (Homo sapiens), O75874; Potency, µM (titrated, usually from 76.6 µM), for the others: at the top dose activity change, negative = inhibition, hits mostly inhibitors; IDH1-R132H enzyme, NADPH consumption, diaphorase/resazurin fluorescence; further: nearly all actives have a fitted effect of over 65% in size
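IDH1-R132H (0.5 ug/mL dispensed) in pH 7.5 Tris buffer was preincubated 30 min with compound, then given a substrate mix of 0.016 mM NADPH and 2 mM alpha-KG for 80 min at room temperature; remaining NADPH was read by diaphorase/resazurin fluorescence.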
rTrxR1 inhibitor – qHTS Assay for Inhibitors of Mammalian Selenoprotein Thioredoxin Reductase 1 (TrxR1): qHTS; 390,000 compounds, 1% hits; Potency, µM (titrated, usually from 114 µM), without a hit: top-dose activity change, negative = inhibition, hits mostly inhibitors; recombinant rTrxR1, NADPH fluorescence consumption, selenite substrate; Thioredoxin reductase 1, cytoplasmic (Rattus norvegicus), O89049; further: nearly all actives have a fitted effect of over 65% in size
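Rat TrxR1 (90 nM in the dispensed reagent) was pre-reduced with 400 uM NADPH for 5 min at room temperature, then incubated with compound for 15 min. After 400 uM selenite was added, NADPH fluorescence (Ex 340/Em 450 nm) was followed for 8 min.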
VDR inhibitor – Inhibitors of the vitamin D receptor (VDR): qHTS. VDR-SRC2-3 peptide fluorescence polarization, 2 h. Potency, µM, without a hit: max response, negative = inhibition, usual class: inhibitors. AID 504847, 2011. 400,000 compounds, 0.93% hits. Vitamin D3 receptor (Homo sapiens), P11473
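Two reagent solutions held at 4 deg C in the dark were dispensed, compounds pinned at 23 nl, and the mixture incubated 2 h at room temperature. Read-out: fluorescence polarization of VDR–SRC2-3 peptide binding.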
TbPYK confirm – qHTS of Trypanosoma Brucei Inhibitors: Confirmatory Assay for Cherry-picked Compounds. shares compounds with PLK1 PBD inh. recombinant TbPYK, Kinase-Glo ATP luminescence. 890 compounds, 67% hits. Potency, µM (doses to about 76.9 µM), without a hit: at the highest dose activity change, negative = inhibition, usual class: inhibitors; further: nearly all actives have a fitted effect of over 70% in size
TbPYK ADP-Glo – qHTS of Trypanosoma Brucei Inhibitors: Orthogonal Assay for Cherry-picked Compounds | Potency, µM (highest dose often 76.9 µM), without a hit: at the highest dose activity change, negative = inhibition, hits mostly inhibitors | AID 720584, 2013 | 890 compounds, 62% hits | recombinant TbPYK, ADP-Glo luminescence, 60 min | shares compounds with PLK1 PBD inh; further: nearly all actives have a fitted effect of over 75% in size
Numbers without * were called inactive; ? = inconclusive; . = no result given; [ ] = remark or other dose. The call rests on the fitted dose curve; in most records, active means well fitted curve in the direction sought with a large enough effect; inconclusive means small, poorly fitted or top-dose-only effect, or another doubt; inactive means no such curve, though single readings can be large; an effect the other way counts as inactive or inconclusive. Unless noted, on the % scale 0 is the no-effect control and ±100 the full control effect; potency means the concentration at half of the fitted maximal effect.

SMILES | PLK1 PBD inh | Sfp inh | TrxR1 substrate | mIDH1 inhibitor | rTrxR1 inhibitor | VDR inhibitor | TbPYK confirm | TbPYK ADP-Glo
COC(=O)c1ccc2nc(-c3ccco3)c(Cc3ccccc3C(F)(F)F)n2c1 | ? | . | . | . | . | . | ? | ?
Cc1ccc(NC(=O)c2cc(N3C(=O)C=CC3=O)ccc2N2CCOCC2)cc1 | 3µM* | 4.5µM* | 5%[57.1 µM] | 4% | 0.89µM* | 28µM* | 10µM* | 11µM*
COc1cccc(CN(C)C(=O)c2cc(S(=O)(=O)NC3CCCCC3)ccc2C)c1OC | -7% | . | -5% | -5% | -11% | -3% | . | .
CC1(C)Cc2c(C#N)c(SCC(=O)c3ccccc3)nc(N3CCOCC3)c2CO1 | -21% | 14µM* | -3% | 8% | -10% | ? | 10µM* | 11µM*
Cc1ccc(N=c2ssnc2Cl)cc1 | 1.7µM* | 13µM* | -15% | -14% | ? | 28µM* | 6.3µM* | 8.9µM*
Oc1ccc(C(=S)N2CCN(Cc3ccccc3)CC2)cc1 | 2.7µM* | 16µM* | 1% | -3% | 2% | 50µM* | 16µM* | 32µM*
CC(=O)CCOC1CCCCO1 (stereo not drawn) | . | -14% | . | . | . | -3% | . | .
O=C(O)c1ccc2nc(-c3ccco3)c(-c3ccco3)nc2c1 | 12µM* | 7.9µM* | 15% | -1% | 2.2µM* | ? | 14µM* | 16µM*
CC[C@H](C)[C@@H]1NC(=O)[C@H](Cc2ccc(O)cc2)NC(=O)[C@@H](N)CSSC[C@@H](C(=O)N2CCC[C@H]2C(=O)N[C@@H](CC(C)C)C(=O)NCC(N)=O)NC(=O)[C@H](CC(N)=O)NC(=O)[C@H](CCC(N)=O)NC1=O | . | 7% | . | . | . | -1% | . | .
COC(=O)c1ccc2c(=O)n(Cc3ccc(C(=O)NCCCN4CCC(C)CC4)cc3)c(=S)[nH]c2c1 | -11% | -7% | -6% | -17% | -31% | 0% | 18µM* | 16µM*
COC(=O)c1ccc2nc(-c3ccco3)c(Cc3cccc(F)c3)n2c1 | ? | . | . | . | . | . | 11µM* | 7.9µM*
COc1ccc(-c2nnc3ccc(SCC(=O)N4CCN(c5ccccc5)CC4)nn23)cc1 | -21% | . | 2% | -6% | 3% | -7% | ? | ?
Cc1ccccc1N1C(=O)CC(Sc2nnc(-c3ccccc3)o2)C1=O (stereo not drawn) | 0% | 10µM* | 12%[57.1 µM] | 0% | ? | -11% | 14µM* | 18µM*
CCOC(=O)CNC(=O)CSc1nnc(-c2ccccc2)n1Cc1ccco1 | -9% | 13µM* | 8%[57.1 µM] | 2% | -3%[57.1 µM] | 11% | 2.2µM* | 1.4µM*
Nc1cc(=O)[nH]c(=O)n1-c1ccc(Cl)cc1 | 1% | 6% | 5%[57.1 µM] | 1% | 3%[57.1 µM] | 10% | . | .
COc1ccc(CCN2C(=O)C=CC2=O)cc1OC | 6.7µM* | . | 6% | 3% | 0.63µM* | ? | 4.5µM* | 5.6µM*
COc1ccc(-n2nnnc2Sc2ccc(S(=O)(=O)N3CCOCC3)cn2)cc1 | 9.5µM* | 45µM* | -11% | 7% | -29% | ? | 14µM* | 18µM*
Cc1ccc(S(=O)(=O)c2nnn3c2nc(NC(C)C)c2cc(Cl)ccc23)cc1C | . | . | 11% | 4% | 15% | 11% | . | .
COc1ccccc1N(C(C)=O)C1=C(Cl)C(=O)c2ccccc2C1=O | 3µM* | . | . | 10% | . | . | -100% | 0.79µM*
CC1(C)Cc2c(ccc3ccccc23)/C(=C/C#N)N1 | -12% | -24% | -1% | 6% | ? | -7% | . | .
COc1cccc(C2CC(=O)N3CN(c4cccc(Cl)c4C)CSC3=C2C#N)c1OC (stereo not drawn) | 27µM* | 3.5µM* | 2%[57.1 µM] | 6% | ? | 22µM* | 18µM* | 6.3µM*
C/C=C(\C)NNC(=O)Cc1ccc(OC)cc1 | . | . | 3% | . | 6% | . | . | .
CC(C)c1ccc(C2C(C#N)=C(N)N3C(=C2C#N)Sc2ccccc23)cc1 (stereo not drawn) | . | -18% | . | . | . | . | . | .
C=CCSc1nc2ccccc2c(=O)[nH]1 | 1% | -9% | 2% | 10% | 10% | 16% | . | .
CC(=O)Nc1ccc(C(=O)CSc2nnc(-c3ccc(O)cc3)n2CC2CCCO2)cc1 (stereo not drawn) | -17% | ? | 3% | 2% | -8% | -3% | 16µM* | ?
SMILES | PLK1 PBD inh | Sfp inh | TrxR1 substrate | mIDH1 inhibitor | rTrxR1 inhibitor | VDR inhibitor | TbPYK confirm | TbPYK ADP-Glo
CCOCCN1CCN(c2c(CC)c(C)nc3cc(-c4cc(OC)cc(OC)c4)nn23)CC1 | -4% | -4% | -3%[57.1 µM] | 2% | -17%[57.1 µM] | 9% | . | .
CC(C)CCNC(=O)NC(=O)CSc1ccc(S(=O)(=O)N2CCOCC2)cn1 | ? | . | -5% | 1% | -13% | 18% | 16µM* | 14µM*
CCCCN(C)CCNC(=O)c1ccc(Cn2c(=S)[nH]c3ccc(Br)cc3c2=O)cc1 | ? | ? | -16%[57.1 µM] | 8% | 7%[57.1 µM] | 15% | 20µM* | 13µM*
COc1ccc(C(=O)CSc2nnc(-c3ccco3)c(-c3ccco3)n2)cc1 | 27µM* | 8.9µM* | -8% | -5% | 8.9µM* | -20% | 25µM* | 35µM*
O=c1cc(-c2ccccc2)oc2cc(O)ccc12 | 6% | -21% | -2%[57.1 µM] | 2% | 2%[57.1 µM] | -4% | . | .
COC(=O)c1ccc2nc(-c3ccco3)c(Cc3ccc(OC)cc3C)n2c1 | 27µM* | . | . | . | . | . | 7.1µM* | 7.9µM*
O=C(CSc1cn[nH]n1)Nc1cccc(C(=O)O)c1 | 4.2µM* | 35µM* | 0% | 9% | 22% | 45µM* | 14µM* | 35µM*
CN(C)c1cccc2c(C=C(C#N)C#N)ccc(N(C)C)c12 | -9% | -4% | -11% | 0% | 25µM* | -13% | ? | ?
C=CCNC(=O)C(=O)NCC(c1ccc2c(c1)OCO2)N1CCOCC1 (stereo not drawn) | -29% | 11% | 1% | -4% | 18% | -25% | . | .
O=C(c1ccc(Cl)cc1)C1CCN(CC(=O)N2CCCCC2)CC1 | -10% | 12% | 1% | -2% | 1% | -5% | . | .
